Test results: PubChem BioAssay (NCATS)
Inconclusive results are not listed. Unmarked numbers belong to inactive results. Calls follow the shape of the dose curve; as a rule, active = well fitted inhibition curve with a large enough effect; inconclusive = small, poorly fitted or top-dose-only effect, or effect the other way; inactive = flat fitted curve, though single readings scatter.

biological target: ATP-dependent 6-phosphofructokinase (Trypanosoma brucei brucei) (UniProt O15648); test: qHTS Assay to Find Inhibitors of T. brucei phosphofructokinase: hit validation (AID 492961);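 also: luminescence reports ADP formed as PFK phosphorylates fructose-6-phosphate with ATP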; details: T. brucei PFK, ADP-Glo luminescence; series mostly up to 51.4 µM; activity change, negative = inhibition: at the top concentration
Sequence (O15648 whole entry, looked up): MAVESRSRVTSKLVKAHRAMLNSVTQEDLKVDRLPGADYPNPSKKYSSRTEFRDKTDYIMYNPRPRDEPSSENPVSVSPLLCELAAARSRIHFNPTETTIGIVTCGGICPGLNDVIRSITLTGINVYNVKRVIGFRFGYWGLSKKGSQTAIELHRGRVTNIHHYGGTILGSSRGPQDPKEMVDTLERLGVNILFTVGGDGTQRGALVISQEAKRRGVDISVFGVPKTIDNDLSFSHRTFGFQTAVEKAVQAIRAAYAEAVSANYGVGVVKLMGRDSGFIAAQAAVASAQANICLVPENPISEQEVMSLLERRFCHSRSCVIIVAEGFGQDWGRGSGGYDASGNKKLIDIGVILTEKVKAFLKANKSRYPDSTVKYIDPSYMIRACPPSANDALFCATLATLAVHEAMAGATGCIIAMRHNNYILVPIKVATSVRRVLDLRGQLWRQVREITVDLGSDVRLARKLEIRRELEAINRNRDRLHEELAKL
Procedure, shortened: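 In this biochemical qHTS validation, titrated compounds were tested against 1.25 nM PFK with 0.1 mM ATP and 0.5 mM F6P. Percent activity came from controls lacking or containing enzyme.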
% is scaled to controls: 0 for no effect and ±100 for the full control effect.

Compared with Cc1cccc(C)c1NC(=O)C1CCCCN1C (stereo unspecified), CC1CCCCN1CCCOC(=O)c1ccccc1 (stereo unspecified) is lower in “activity change, negative = inhibition” value: 7.66% for the first, -7.94% for the second.

First: CC(=O)Nc1ccc(OC(=O)c2ccccc2O)cc1
Second: O=C(O)/C=C/C(=O)Nc1ccc(S(=O)(=O)Nc2nccs2)cc1
The “activity change, negative = inhibition” value of the first is lower: -6.68% for the first, -2.56% for the second.

Compared with O=C(O)CCC/C=C\C[C@@H]1[C@@H](/C=C/[C@@H](O)COc2cccc(C(F)(F)F)c2)[C@H](O)C[C@@H]1O, CCN(CC)CCC(=O)N1c2ccccc2Sc2ccc(C(F)(F)F)cc21 is higher in “activity change, negative = inhibition” value: -0.102% for the first, 15.2% for the second.

Compared with O=C1[O][Bi][O]c2ccccc21, CCC(C(=O)NC(N)=O)c1ccccc1 (stereo unspecified) is higher in “activity change, negative = inhibition” value: -13.6% for the first, 4.38% for the second.

First: CO/N=C(\C(=O)N[C@@H]1C(=O)N2C(C(=O)[O-])=C(C[n+]3cccc4c3CCC4)CS[C@H]12)c1csc(N)n1
Second: COc1ccc(/C=N/NC(=O)c2ccncc2)c(C(=O)O)c1OC
The “activity change, negative = inhibition” value of the first is lower: -13.2% for the first, -4.08% for the second.

First: C/C(=C\C(=O)OCCCCCCCCC(=O)O)C[C@@H]1OC[C@H](C[C@@H]2O[C@H]2[C@@H](C)[C@H](C)O)[C@@H](O)[C@H]1O
Second: C=CCCCCCCCCC(=O)OC
The “activity change, negative = inhibition” value of the first is higher: 2.38% for the first, -9.52% for the second.

Compared with CNC(=O)c1c(I)c(C(=O)NCC(=O)Nc2c(I)c(C(=O)O)c(I)c(C(=O)NCCO)c2I)c(I)c(N(C)C(C)=O)c1I, COc1cc(C)c(/C=C/C(C)=C/C=C/C(C)=C/C(=O)O)c(C)c1C is higher in “activity change, negative = inhibition” value: 4.1% for the first, 7.99% for the second.

Going from CC1=CC(=C(c2ccc(N)cc2)c2ccc(N)cc2)C=CC1=N to CN(C)CCOc1ccc(/C(=C(/CCCl)c2ccccc2)c2ccccc2)cc1, the “activity change, negative = inhibition” value falls from -3.57% to -5.67%.

Compared with O=[N+]([O-])c1c(Cl)cccc1-c1c[nH]cc1Cl, CCN(CC)CCCC(C)Nc1cc(/C=C/c2ccccc2Cl)nc2cc(Cl)ccc12 (stereo unspecified) is higher in “activity change, negative = inhibition” value: -7.59% for the first, 3.57% for the second.

First: COc1ccc2c(c1)OC(C)(C)C(c1ccccc1)C2c1ccc(OCCN2CCCC2)cc1 (stereo unspecified)
Second: O=C(CCCN1CCC(C(=O)c2ccc(F)cc2)CC1)c1ccc(F)cc1
The “activity change, negative = inhibition” value of the first is higher: 18.3% for the first, 2.16% for the second.

Going from CCOC(=O)c1c[nH]c2cc(OCC(C)C)c(OCC(C)C)cc2c1=O to CC(C)NCC(O)COc1ccccc1-n1cccc1 (stereo unspecified), the “activity change, negative = inhibition” value falls from -0.162% to -2.01%.

First: CCCCCCCCCCCCCCCCOCCOCCOCCOCCOCCOCCOCCOCCOCCOCCOCCOCCOCCOCCOCCOCCOCCOCCOCCOCCO
Second: CCCCCCCCCCCCCC(=O)OCC(COP(=O)([O-])OCC[N+](C)(C)C)OC(=O)CCCCCCCCCCCCC (stereo unspecified)
The “activity change, negative = inhibition” value of the first is higher: 6.99% for the first, 6.03% for the second.

First: CC(C)CCC[C@@H](C)[C@H]1CC[C@H]2[C@@H]3CC=C4C[C@@H](O)CC[C@]4(C)[C@H]3CC[C@]12C
Second: CC12CCC(C1)C(C)(C)C2=O (stereo unspecified)
The “activity change, negative = inhibition” value of the first is lower: -5.49% for the first, 4.36% for the second.

Going from NCC(O)CC(=O)O (stereo unspecified) to NCCO/C=C/[C@H](N)C(=O)O, the “activity change, negative = inhibition” value rises from -0.586% to 0.806%.

First: CC(C)(C)CC(C)(C)c1ccc(OCCO)cc1
Second: Cc1ccc(C(C)(C)c2ccc(C)cc2)cc1
The “activity change, negative = inhibition” value of the first is higher: 4.02% for the first, 1.04% for the second.

First: F[Si-2](F)(F)(F)(F)F
Second: O=P(O)(O)OC[C@H]1O[C@](O)(COP(=O)(O)O)[C@@H](O)[C@@H]1O
The “activity change, negative = inhibition” value of the first is lower: 4.82% for the first, 24% for the second.

Compared with O=P(O)(O)O, OC[C@H]1O[C@@](CO)(O[C@H]2O[C@H](CO)[C@@H](O)[C@H](O)[C@H]2O)[C@@H](O)[C@@H]1O is lower in “activity change, negative = inhibition” value: 2.68% for the first, -5.18% for the second.

For C=C1C(CCl)(CCl)C2(Cl)C(Cl)C(Cl)C1(Cl)C2(Cl)Cl (stereo unspecified), the “activity change, negative = inhibition” value was -0.666%.

CC(=O)Oc1cc(C(F)(F)F)ccc1C(=O)O was tested, and the “activity change, negative = inhibition” value was -8.98% [at 24.3 µM].
